Assay outcomes as filed in PubChem.
CD40 NFkB inh = inhibitors of CD40-induced NF-kB signaling, primary screen, BL2 cells, luciferase reporter, single point; CD40L-induced, 4 h; inhibition, % at 10 µM; actives 0.94% (n = 83,000); AID 1053188, 2014;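 active = mean inhibition of at least 50% with a set share of replicates also reaching that level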
Hits are given with their value; – = inactive; + = active, no number; [ ] = remark or other dose. Many of the other results were omitted from the sample, so hits are more common in it than they were.

SMILES	CD40 NFkB inh
Nc1ncnc2c1ncn2CCNCCc1ccccc1	–
c1ccc(-c2ccc(-c3ccccn3)nn2)nc1	52
O=C(c1ccc2c(c1)OCO2)N1C[C@H]2[C@@H](c3ccccc31)[C@@H](CO)N2CC1CCCC1	–
O=C(CN1CCN(Cc2ccccc2)C1=O)NCc1cccs1	–
Cc1ccc(OCCn2cnc3c(N)ncnc32)cc1	84
O=C(CCN1CCCCC1)NCC[C@@H]1CC[C@H](NS(=O)(=O)c2cccc(Cl)c2)[C@@H](CO)O1	–
O=C(c1ccccc1)N1C[C@H]2[C@@H](c3ccccc31)[C@@H](CO)N2S(=O)(=O)c1ccccc1	–
C[C@H]1CN([C@@H](C)CO)C(=O)Cc2cc(NS(=O)(=O)c3ccc(F)cc3)ccc2O[C@H]1CN(C)Cc1ccncc1	–
Cc1ccc(C(=O)NCCN(C)C)c(C)c1	–
COc1cccc2sc(N3CCN(C(=O)c4ccc([N+](=O)[O-])o4)CC3)nc12	76
CC(C)OCCCNC(=O)c1ccncc1	–
CC(C)(C)[S@](=O)N1Cc2cc(C(=O)NCCN3CCCCC3)nc(-c3cccc(-c4cccc(C#N)c4)c3)c2[C@@H]1CCO	–
O=C(Cc1cccc([N+](=O)[O-])c1)Nc1ccccc1	–
CCOC(=O)CC(S(=O)(=O)c1ccccc1)S(=O)(=O)c1ccccc1	97
COC(=O)c1ccccc1NC(=O)COC(=O)/C=C/c1cccs1	–
O=C(Cc1ccncc1)Nc1ccc2c(c1)[C@@H]1C[C@@H](CC(=O)N3CCc4ccccc4C3)O[C@H](CO)[C@@H]1O2	–
Cc1ccccc1-c1ccc([C@H]2[C@H](CO)N3C(=O)CN(C(=O)c4ccncc4)C[C@@H]23)cc1	–
CN(C)C(=O)c1cccc(-c2ccc3c(c2)[C@@H]2[C@@H](CCN2C(=O)c2ccc4c(c2)OCO4)[C@H](CO)N3)c1	–
c1ccc2c(c1)oc1c(Nc3ccc4c(c3)OCCO4)ncnc12	–
CC12C=CC(=O)C=C1CCC1C3CCC(O)(C(=O)CO)C3(C)CC(O)C12F (centres undefined)	–
CCOC(=O)c1c(-c2ccc(C)o2)csc1N	–
OCC[n+]1ccc(/C=C/c2c[nH]c3ccccc23)cc1	–
CN(C)C(=O)c1cccc(-c2ccccc2[C@@H]2[C@@H](CO)N(C(=O)C3CCC3)[C@H]2C#N)c1	–
O=C(c1ccccc1)c1cc(-c2ccccc2)on1	73
CCS(=O)(=O)N1CC2(CN(C(=O)NC(C)C)[C@H](CO)c3c2c2ccc(OC)cc2n3C)C1	–
SMILES	CD40 NFkB inh
COc1ccc(-c2ccc3n(c2=O)C[C@H]2[C@H](CO)[C@@H](C(=O)N4CCOCC4)N[C@@H]32)cc1	–
C[C@H](CO)N1C[C@H](C)[C@@H](CN(C)Cc2ccccc2)Oc2cc(C#CC3CC3)ccc2S1(=O)=O	–
CO[C@H]1CC[C@H]2CCOc3c(C#N)cccc3C(=O)N(C)CCCC(=O)N(C)C[C@H]1O2	–
COc1ccc(NC(=O)N(C)C[C@@H]2OCc3cn(nn3)CCCC(=O)N([C@@H](C)CO)C[C@@H]2C)c(OC)c1	–
O=C(c1cccs1)N1CCN(c2nc3ccccc3s2)CC1	–
CO[C@@H](CN(C)Cc1ccc2c(c1)OCO2)[C@@H](C)CN(C(=O)Nc1ccc(F)cc1)[C@H](C)CO	–
CC1CC(C)C(=NNC(N)=O)C(C(O)CC2CCC(=O)NC2=O)C1 (centres undefined)	55.9
CO[C@H](CN(C)Cc1cc(F)ccc1F)[C@H](C)CN(C(=O)Nc1ccc(C(F)(F)F)cc1)[C@H](C)CO	53[25 µM]
COc1ccc(CC(=O)OCC(=O)NCc2ccco2)cc1	–
c1ccc(-c2noc(-c3ccc4ccccc4c3)n2)nc1	105
Cc1nc(-c2ccc(F)cc2)c(CC(=O)NCC(=O)Nc2ccc(F)c(F)c2)s1	–
COc1cccc2sc(N3CCN(c4nc5ccccc5s4)CC3)nc12	–
CCCNC(=O)C[C@H]1C[C@H]2c3cc(NC(=O)NC4CCCC4)ccc3O[C@H]2[C@@H](CO)O1	–
CC(=O)Nc1ccc(Sc2ccc([N+](=O)[O-])o2)cc1	86
CN1CCN(C(=O)C[C@H]2CC[C@H]3[C@@H](COC[C@H](O)CN3C(=O)Nc3ccc4c(c3)OCO4)O2)CC1	–
O=C(c1ccc([N+](=O)[O-])o1)N1CCN(c2nc3c(Cl)cccc3s2)CC1	–
Cc1noc(C)c1S(=O)(=O)Nc1ccc2c(c1)CC(=O)N([C@H](C)CO)C[C@H](C)[C@@H](CN(C)Cc1ccc(Oc3ccccc3)cc1)O2	–
C[C@@H]1CN([C@H](C)CO)C(=O)c2cc(NC(=O)Cc3ccccc3)ccc2O[C@@H](C)CCCCO[C@H]1CN(C)Cc1ccncc1	–
C[C@@H]1CN([C@H](C)CO)C(=O)c2cccc(NS(=O)(=O)c3ccc(Cl)cc3)c2O[C@@H]1CN(C)Cc1ccc(C(=O)Nc2ccccc2N)cc1	+[25 µM]
Cc1ccc(-n2ccnc(SCC(=O)NCCc3ccccc3)c2=O)cc1F	54
Cc1ccc(C)c([N+](=O)[O-])c1	–
CS(=O)(=O)N1[C@@H](C#N)[C@H](c2ccc(C#CC3CCCC3)cc2)[C@@H]1CO	–
O=C(c1cc(-c2ccc3c(c2)OCO3)on1)N1CCN(c2ccccc2)CC1	–
Cn1c(SSc2ccc(-c3cccnc3)n2C)ccc1-c1cccnc1	48.3
C[C@H](CO)N1C[C@H](C)[C@@H](CN(C)Cc2ccc(Cl)c(Cl)c2)Oc2c(NC(=O)c3ccc(-c4nccs4)cc3)cccc2C1=O	–
SMILES	CD40 NFkB inh
COc1ccc(NC(=O)N2C[C@H]3[C@@H](c4ccccc42)[C@@H](CO)N3C(=O)C2CCCCC2)cc1	–
O=C(C[C@H]1C[C@H]2c3cc(NC(=O)NC4CCCC4)ccc3O[C@H]2[C@@H](CO)O1)NCC(F)(F)F	–
CCC(=O)NC(c1ccccc1OC)c1ccc2cccnc2c1O (centres undefined)	88
O=C(COc1ccccc1)Nc1ccc(Cl)cn1	–
C[C@H](CO)N1C[C@H](C)[C@@H](CN(C)Cc2ccc(C(=O)O)cc2)Oc2ccc(NS(=O)(=O)c3cccs3)cc2C1=O	–
O=C(C1CCCC1)N1CC(=O)N2[C@H](C1)[C@H](c1ccc(-c3cccnc3)cc1)[C@@H]2CO	–
C[C@@H]1CN([C@@H](C)CO)C(=O)c2cc(NC(=O)Nc3ccc(C(F)(F)F)cc3)ccc2O[C@@H](C)CCCCO[C@H]1CN(C)CC1CCCCC1	–
CC(=O)Nc1ccc2c(c1)C(=O)N(C)C[C@@H](C)[C@@H](CN(C)C(=O)OC(C)(C)C)O2	–
CCOc1ccccc1C=NN1CCCCCC1	–
CCc1nnc(NS(=O)(=O)c2ccc(Nc3ccc([N+](=O)[O-])c4nonc34)cc2)s1	–
COc1ccc(/C=C2/CCC(CN3CCOCC3)C2=O)cc1 (centres undefined)	74
COc1cccc(NC(=O)C[C@@H]2CC[C@H]3[C@@H](COc4ccc(NC(=O)C5CCCC5)cc4C(=O)N3C)O2)c1	–
COC(=O)c1ccccc1NC(=O)C(CCS(C)(=O)=O)NC(C)=O (centres undefined)	–
OC(COc1ccc2ccccc2c1)CN1CCCC1 (centres undefined)	–
CC(=O)N1CC2(C1)[C@H](c1ccccc1)[C@@H](CO)N2Cc1ccccc1	–
COc1ccc(-c2ccc3n(c2=O)C[C@@H]2[C@@H](CO)[C@H](C(=O)N4CCCCC4)[C@H]3N2C)cc1	–
CCCC(NS(=O)(=O)c1ccc(C)cc1)C(=O)O (centres undefined)	–
Cc1ccc(OCC(=O)N2CCc3ccccc3C2)cc1C	–
O=C(C[C@H]1C[C@@H]2c3cc(NC(=O)c4ccc5c(c4)OCO5)ccc3O[C@@H]2[C@@H](CO)O1)NCc1ccccn1	–
CCOc1ncccc1C(=O)OCC(=O)Nc1ccc(Cl)cn1	–
C[C@H](CO)N1C[C@H](C)[C@H](CN(C)Cc2ccccc2)Oc2ccc(NC(=O)c3ccncc3)cc2C1=O	–
O=C(O)C1CCCCN1S(=O)(=O)c1ccc2ccccc2c1 (centres undefined)	–
C[C@H](CO)N1C[C@H](C)[C@@H](CN(C)Cc2ccc(Cl)c(Cl)c2)Oc2ccc(NS(=O)(=O)c3ccc(Cl)cc3)cc2CC1=O	–
